Laboratory results reported in paper PMC12701074.

Columns and labels:
Histone H4 = Histone H4 (UniProt P62805); assay: cross-linking mass spectrometry
Histone H1.4 = Histone H1.4 (UniProt P10412); assay: cross-link between two proteins; cross-linking mass spectrometry
Protein RCC2 = Protein RCC2 (UniProt Q9P258); assay: as above
[1] = molecular target: Beta-actin-like protein 2 (UniProt Q562R1); assay: as above
[2] = molecular target: Elongation factor 1-alpha 1 (UniProt P68104); assay: as above
Elongation factor 1-alpha 1, sequence (P68104 whole entry): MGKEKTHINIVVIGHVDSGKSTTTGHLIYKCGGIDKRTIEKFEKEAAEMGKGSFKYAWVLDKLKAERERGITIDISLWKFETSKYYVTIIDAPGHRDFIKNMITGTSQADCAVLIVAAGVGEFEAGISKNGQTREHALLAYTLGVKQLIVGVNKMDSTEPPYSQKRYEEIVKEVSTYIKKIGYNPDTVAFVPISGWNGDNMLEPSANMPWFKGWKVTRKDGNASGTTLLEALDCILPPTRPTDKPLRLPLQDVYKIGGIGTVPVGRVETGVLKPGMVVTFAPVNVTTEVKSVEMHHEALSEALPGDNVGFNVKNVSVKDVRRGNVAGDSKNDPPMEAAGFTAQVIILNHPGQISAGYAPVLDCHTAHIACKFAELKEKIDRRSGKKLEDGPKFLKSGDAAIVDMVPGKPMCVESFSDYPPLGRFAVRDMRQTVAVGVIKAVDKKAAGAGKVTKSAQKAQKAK

Histone H2B type 1-B = Histone H2B type 1-B (UniProt P33778); assay: as above
Histone H2B type 1-L = Histone H2B type 1-L (UniProt Q99880); assay: as above
[3] = molecular target: Large ribosomal subunit protein eL8 (UniProt P62424); assay: as above
Nucleolin = Nucleolin (UniProt P19338); assay: as above
Nucleolin, sequence (P19338 whole entry): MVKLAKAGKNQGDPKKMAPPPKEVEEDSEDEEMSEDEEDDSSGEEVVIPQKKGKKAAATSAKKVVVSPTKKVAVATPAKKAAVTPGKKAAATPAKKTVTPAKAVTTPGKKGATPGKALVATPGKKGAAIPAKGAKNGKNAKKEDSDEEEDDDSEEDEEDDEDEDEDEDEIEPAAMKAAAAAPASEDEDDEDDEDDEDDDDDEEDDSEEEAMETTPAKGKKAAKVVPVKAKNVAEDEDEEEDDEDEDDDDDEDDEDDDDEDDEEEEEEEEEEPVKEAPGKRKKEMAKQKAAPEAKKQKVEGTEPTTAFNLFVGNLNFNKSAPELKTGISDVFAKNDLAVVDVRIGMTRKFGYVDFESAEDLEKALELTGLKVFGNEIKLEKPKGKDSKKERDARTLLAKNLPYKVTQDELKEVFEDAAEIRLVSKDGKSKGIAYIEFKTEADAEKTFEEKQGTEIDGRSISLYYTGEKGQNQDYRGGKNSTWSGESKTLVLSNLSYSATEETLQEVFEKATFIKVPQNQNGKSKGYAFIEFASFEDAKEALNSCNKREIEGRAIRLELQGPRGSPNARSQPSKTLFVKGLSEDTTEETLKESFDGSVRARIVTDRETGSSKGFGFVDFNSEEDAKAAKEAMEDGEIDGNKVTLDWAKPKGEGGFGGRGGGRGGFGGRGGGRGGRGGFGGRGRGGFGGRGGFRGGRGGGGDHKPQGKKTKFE

Tubulin beta-2B chain = Tubulin beta-2B chain (UniProt Q9BVA1); assay: as above
Tubulin beta-2B chain, sequence (Q9BVA1 whole entry): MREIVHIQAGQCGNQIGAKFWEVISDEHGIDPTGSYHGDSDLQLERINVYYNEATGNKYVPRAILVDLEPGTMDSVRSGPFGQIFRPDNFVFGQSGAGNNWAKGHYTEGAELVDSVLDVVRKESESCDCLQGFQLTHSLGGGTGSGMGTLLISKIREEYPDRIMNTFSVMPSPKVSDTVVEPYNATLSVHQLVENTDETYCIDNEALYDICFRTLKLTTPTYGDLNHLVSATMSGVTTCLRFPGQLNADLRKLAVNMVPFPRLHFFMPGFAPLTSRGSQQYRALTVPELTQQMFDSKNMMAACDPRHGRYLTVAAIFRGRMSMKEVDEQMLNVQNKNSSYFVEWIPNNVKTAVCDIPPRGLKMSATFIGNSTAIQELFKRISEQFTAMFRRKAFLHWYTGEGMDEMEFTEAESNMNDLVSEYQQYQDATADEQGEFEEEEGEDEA

Tubulin beta-3 chain = Tubulin beta-3 chain (UniProt Q13509); assay: as above
Tubulin beta-3 chain, sequence (Q13509 whole entry): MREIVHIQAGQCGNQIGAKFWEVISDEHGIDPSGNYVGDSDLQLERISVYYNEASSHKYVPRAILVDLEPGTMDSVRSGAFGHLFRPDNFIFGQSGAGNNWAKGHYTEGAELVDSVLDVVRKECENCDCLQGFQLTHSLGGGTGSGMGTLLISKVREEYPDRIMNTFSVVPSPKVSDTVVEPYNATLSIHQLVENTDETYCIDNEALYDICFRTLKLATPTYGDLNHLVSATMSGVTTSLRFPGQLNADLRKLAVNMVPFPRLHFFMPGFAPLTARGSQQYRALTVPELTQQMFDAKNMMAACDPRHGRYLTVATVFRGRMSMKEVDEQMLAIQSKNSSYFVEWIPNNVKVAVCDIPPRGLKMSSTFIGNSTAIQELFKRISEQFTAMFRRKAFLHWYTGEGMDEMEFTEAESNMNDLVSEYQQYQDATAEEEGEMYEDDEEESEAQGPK

Tubulin beta-4B chain = Tubulin beta-4B chain (UniProt P68371); assay: as above
Tubulin beta-4B chain, sequence (P68371 whole entry): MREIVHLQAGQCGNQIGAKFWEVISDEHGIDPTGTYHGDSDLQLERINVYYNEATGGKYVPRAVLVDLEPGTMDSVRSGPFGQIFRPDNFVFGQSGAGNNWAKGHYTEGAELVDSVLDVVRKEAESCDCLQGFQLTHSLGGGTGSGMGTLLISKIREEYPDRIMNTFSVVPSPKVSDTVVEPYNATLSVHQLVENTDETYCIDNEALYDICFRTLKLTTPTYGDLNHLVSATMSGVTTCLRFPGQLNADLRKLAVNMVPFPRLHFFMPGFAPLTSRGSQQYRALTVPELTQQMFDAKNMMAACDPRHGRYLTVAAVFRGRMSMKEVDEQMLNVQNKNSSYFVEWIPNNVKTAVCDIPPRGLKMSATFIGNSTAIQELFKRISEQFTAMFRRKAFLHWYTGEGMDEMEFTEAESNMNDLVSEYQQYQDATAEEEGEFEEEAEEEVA

ATP-dependent RNA helicase A, Q08211, sequence (Q08211 whole entry): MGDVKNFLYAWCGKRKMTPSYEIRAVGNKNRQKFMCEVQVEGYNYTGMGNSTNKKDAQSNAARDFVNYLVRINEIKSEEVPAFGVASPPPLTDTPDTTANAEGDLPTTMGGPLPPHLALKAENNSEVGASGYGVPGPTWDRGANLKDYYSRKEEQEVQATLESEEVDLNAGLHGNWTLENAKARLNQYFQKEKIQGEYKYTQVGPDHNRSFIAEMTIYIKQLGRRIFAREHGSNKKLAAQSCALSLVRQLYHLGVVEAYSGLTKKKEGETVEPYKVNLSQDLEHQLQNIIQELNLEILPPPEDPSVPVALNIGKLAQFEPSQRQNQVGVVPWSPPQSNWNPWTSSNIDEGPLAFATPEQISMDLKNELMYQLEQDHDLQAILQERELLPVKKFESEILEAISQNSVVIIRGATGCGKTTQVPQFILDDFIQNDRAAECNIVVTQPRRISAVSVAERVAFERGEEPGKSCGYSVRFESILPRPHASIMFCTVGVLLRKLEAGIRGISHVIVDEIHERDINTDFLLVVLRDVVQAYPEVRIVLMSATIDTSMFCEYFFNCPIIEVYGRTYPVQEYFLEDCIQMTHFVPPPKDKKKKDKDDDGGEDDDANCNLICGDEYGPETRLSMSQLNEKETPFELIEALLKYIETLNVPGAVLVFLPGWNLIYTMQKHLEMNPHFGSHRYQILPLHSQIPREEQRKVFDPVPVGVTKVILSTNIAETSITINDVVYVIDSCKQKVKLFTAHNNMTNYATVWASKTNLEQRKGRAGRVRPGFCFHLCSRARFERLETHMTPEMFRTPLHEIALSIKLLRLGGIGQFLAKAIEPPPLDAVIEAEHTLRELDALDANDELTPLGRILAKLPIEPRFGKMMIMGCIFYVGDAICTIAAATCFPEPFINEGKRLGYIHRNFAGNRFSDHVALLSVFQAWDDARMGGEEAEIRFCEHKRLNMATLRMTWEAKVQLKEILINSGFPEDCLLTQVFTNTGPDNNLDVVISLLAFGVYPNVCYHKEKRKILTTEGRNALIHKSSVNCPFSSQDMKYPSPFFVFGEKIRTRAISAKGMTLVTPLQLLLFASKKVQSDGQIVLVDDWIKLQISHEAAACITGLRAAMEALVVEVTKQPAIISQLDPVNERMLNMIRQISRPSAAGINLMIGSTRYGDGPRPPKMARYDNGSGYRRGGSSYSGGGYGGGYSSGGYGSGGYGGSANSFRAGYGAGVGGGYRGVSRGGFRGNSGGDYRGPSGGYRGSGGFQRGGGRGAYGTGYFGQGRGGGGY
Glyceraldehyde-3-phosphate dehydrogenase, P04406, sequence (P04406 whole entry): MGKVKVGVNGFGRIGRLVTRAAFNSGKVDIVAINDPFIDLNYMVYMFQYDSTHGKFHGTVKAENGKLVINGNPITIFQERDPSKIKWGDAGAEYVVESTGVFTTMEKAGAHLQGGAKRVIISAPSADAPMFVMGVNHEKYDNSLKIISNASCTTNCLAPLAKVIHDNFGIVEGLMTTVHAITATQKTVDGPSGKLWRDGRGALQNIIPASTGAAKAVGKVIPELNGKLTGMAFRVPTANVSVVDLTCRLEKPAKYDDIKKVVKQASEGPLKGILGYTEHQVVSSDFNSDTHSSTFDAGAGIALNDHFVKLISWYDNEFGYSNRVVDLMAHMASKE
Beta-actin-like protein 2, sequence (Q562R1 whole entry): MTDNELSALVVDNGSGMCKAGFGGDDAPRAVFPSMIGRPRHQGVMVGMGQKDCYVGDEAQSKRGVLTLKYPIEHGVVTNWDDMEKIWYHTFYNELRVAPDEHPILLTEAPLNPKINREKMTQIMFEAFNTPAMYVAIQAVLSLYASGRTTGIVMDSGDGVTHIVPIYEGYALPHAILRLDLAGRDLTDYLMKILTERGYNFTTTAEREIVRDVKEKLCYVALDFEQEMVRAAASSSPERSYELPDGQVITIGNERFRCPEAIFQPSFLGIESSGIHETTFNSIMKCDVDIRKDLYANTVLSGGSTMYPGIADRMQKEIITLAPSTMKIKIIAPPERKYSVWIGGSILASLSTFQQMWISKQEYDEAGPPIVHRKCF
Protein RCC2, sequence (Q9P258 whole entry): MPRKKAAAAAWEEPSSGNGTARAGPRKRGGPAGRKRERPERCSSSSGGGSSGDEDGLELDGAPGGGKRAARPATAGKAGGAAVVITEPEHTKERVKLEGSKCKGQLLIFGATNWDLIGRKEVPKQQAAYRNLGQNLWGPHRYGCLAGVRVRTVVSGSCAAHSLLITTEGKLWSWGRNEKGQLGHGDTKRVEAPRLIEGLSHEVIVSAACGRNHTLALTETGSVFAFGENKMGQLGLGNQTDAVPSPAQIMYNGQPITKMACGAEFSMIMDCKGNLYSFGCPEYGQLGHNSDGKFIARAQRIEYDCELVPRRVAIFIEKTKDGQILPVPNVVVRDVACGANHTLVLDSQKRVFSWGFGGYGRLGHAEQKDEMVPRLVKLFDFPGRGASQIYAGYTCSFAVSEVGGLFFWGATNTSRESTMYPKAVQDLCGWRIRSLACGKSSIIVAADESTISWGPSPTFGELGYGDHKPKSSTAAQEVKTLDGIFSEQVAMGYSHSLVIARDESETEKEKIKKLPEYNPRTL

## High mobility group protein B1, P09429
Histone H4
  listed as a hit: yes
Histone H1.4
  listed as a hit: yes
Protein RCC2
  listed as a hit: yes

## Destrin, P60981
[1]
  listed as a hit: yes

## Fructose-bisphosphate aldolase A, P04075
[2]
  listed as a hit: yes
Histone H2B type 1-B
  listed as a hit: yes

## ATP-dependent RNA helicase A, Q08211
Histone H2B type 1-L
  listed as a hit: yes

## Heterogeneous nuclear ribonucleoprotein D-like, O14979
Histone H2B type 1-L
  listed as a hit: yes

## Histone H1.3, P16402
[3]
  listed as a hit: yes

## Macrophage migration inhibitory factor, P14174
Nucleolin
  listed as a hit: yes

## Tubulin beta-4B chain, P68371
Tubulin beta-2B chain
  listed as a hit: yes
Tubulin beta-3 chain
  listed as a hit: yes

## Tubulin beta chain, P07437
Tubulin beta-4B chain
  listed as a hit: yes

## Glyceraldehyde-3-phosphate dehydrogenase, P04406
Tubulin beta-4B chain
  listed as a hit: yes
